# Most compounds without a hit are left out; they make up all but 7.3% or so of the library.
# ELG1 genotoxic: inducers of genotoxicity in HEK293T ELG1-luciferase cells. AID 504466. Potency, µM (top dose mostly 46 µM), without a hit: at the highest dose activity change, positive = activation, usual class: activators. HEK293T ELG1-luciferase reporter, luminescence, 16 h. 1.3% of 330,000 active; further: % of control where 0% means no effect; nearly all actives have a fitted effect of over 60% in size
#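 Cells (2,000/well) expressing the ELG1-luciferase fusion are dosed by pin tool and kept 16 hr at 37 °C, 5% CO2. Signal comes from ONE-Glo luciferase reagent after 30 min at room temperature.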
# SMN2 splice up: enhancers of SMN2 splice variant expression; HEK293 SMN2-luciferase splicing reporter, luminescence, 30-36 h; Potency, µM (titrated, usually from 46.1 µM), for the others: at the top dose activity change, positive = activation, hits mostly activators; 2.8% of 210,000 active; AID 1458; further: % of control where 0% means no effect; nearly all actives have a fitted effect of over 55% in size
#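 HEK293 cells carry an SMN2 […]–luciferase reporter in which exon 7 inclusion puts luciferase in frame. Cells were plated 10-12 h before compound addition, then incubated 30-36 h at 37C. ONE-Glo luminescence was read; sodium butyrate at 4.5 mM final served as control.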
# Rab9 promoter act: activators of Rab9 promoter | Potency, µM (highest dose often 9.22 µM), for the others: at the highest dose activation, negative = inhibition, actives largely listed as activators | 2.8% of 320,000 active | Huh7 Rab9 promoter-luciferase reporter, luminescence, 24 h | AID 485297; further: % of control where 0% means no effect; nearly all actives have a fitted effect of over 60% in size
#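 Luminescence from Amplite-detected luciferase (10 minutes, ambient) reports Rab9 promoter activation. Before that, stable Rab9-luciferase Huh7 cells (1500/well, reduced-serum OP-MEM I plus 10% FBS) were exposed to compound for 24 hours at 37C.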
# FLuc counter: firefly luciferase modulation, counter-screen for miR-21 project | Potency, µM (doses to about 57.5 µM), inactives show at the highest dose activity change, negative = inhibition, hits mostly inhibitors | purified FLuc, Km substrates, luminescence inhibition | 6.9% of 360,000 active | AID 588342;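 further: plate controls were vehicle for no effect and reference inhibitor for full effect; nearly all actives have a fitted effect of over 55% in size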
# Target sequence (P08659 whole entry, looked up): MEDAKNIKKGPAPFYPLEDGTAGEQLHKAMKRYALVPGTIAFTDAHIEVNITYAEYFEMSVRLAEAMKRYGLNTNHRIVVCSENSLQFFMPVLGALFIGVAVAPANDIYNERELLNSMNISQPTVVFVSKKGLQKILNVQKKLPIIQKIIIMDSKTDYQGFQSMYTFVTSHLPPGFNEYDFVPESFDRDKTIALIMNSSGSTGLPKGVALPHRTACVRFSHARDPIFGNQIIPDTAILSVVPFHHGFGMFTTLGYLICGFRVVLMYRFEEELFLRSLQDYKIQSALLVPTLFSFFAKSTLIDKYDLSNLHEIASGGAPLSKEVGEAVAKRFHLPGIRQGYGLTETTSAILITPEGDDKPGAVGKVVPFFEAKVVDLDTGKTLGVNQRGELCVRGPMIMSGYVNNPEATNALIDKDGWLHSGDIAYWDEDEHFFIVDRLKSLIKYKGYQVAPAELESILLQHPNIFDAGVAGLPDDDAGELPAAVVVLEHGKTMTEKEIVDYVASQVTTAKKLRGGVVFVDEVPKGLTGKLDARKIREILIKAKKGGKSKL
#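 Biochemical qHTS of compounds, final roughly 60 µM downward over six points, against 10 nM purified firefly luciferase using Km concentrations of substrates (10 uM D-luciferin, 10 uM ATP) in Tris acetate pH 7.5 buffer; luminescence output.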
# Luc counter: blocks Kinase-Glo luciferase, a counter-screen artifact; 0.28% of 200,000 active; Potency, µM (series often up to 38.3 µM), inactives show at the top dose activity change, negative = inhibition, actives largely listed as inhibitors; Q27757; AID 1379; Kinase-Glo luciferase, ATP luminescence, 8 min; further: on the % scale 0 is the no-effect control and ±100 the full control effect; nearly all actives have a fitted effect of over 60% in size
#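 Compound is pinned into ATP-containing buffer (10 uM ATP, imidazole pH 7.2, 7 mM MgCl2). Kinase-Glo luciferase reagent is then added. Light output is recorded following an 8-min room-temperature incubation.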
# NPC1 promoter act: activators of NPC1 promoter; Huh7 NPC1 promoter luciferase reporter, 24 h; Potency, µM (series often up to 9.22 µM), inactives show at the highest dose activation, usual class: activators; 2.4% of 320,000 active; AID 485313; further: % of control where 0% means no effect; nearly all actives have a fitted effect of over 60% in size
#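 In 1536-well qHTS, Huh7 cells harboring an NPC1 promoter–luciferase construct received compound for 24 h; activation was quantified by luminescence following luciferase reagent addition.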
# Active calls of the source: *; u = inconclusive; x = no result given. The call rests on the fitted dose curve; in most records, active means well fitted curve in the direction sought with a large enough effect; inconclusive means small, poorly fitted or top-dose-only effect, or another doubt; inactive means no such curve, though single readings can be large; an effect the other way counts as inactive or inconclusive. Potency means the concentration at half of the fitted maximal effect.
SMILES,ELG1 genotoxic,SMN2 splice up,Rab9 promoter act,FLuc counter,Luc counter,NPC1 promoter act
COc1cc(/C=N/N=C(\N)c2nonc2N)cc(OC)c1O,u,x,1%,9.5µM*,x,-1%
COc1ccc2nc(NC(=O)c3ccc([N+](=O)[O-])o3)sc2c1,21%,x,2.8µM*,2.1µM*,x,u
CCN(CCNC(=O)C1CCN(S(=O)(=O)c2cccc3cccnc23)CC1)c1ccccc1,-34%,9%,-2%,14%,5%,0%
Fc1cccc(-c2nnn3c2nc(Cl)c2ccccc23)c1,24%,1%,-1%,1.7µM*,-7%,-4%
COc1cc(OC)cc(C(=O)Nc2ccc(-c3nc4ccccc4s3)cc2C)c1,x,10%,x,-6%,x,x
CCc1cccc(C)c1NC(=O)COC(=O)Cn1c(C)csc1=O,2%,x,1%,2%,x,8%
Fc1cccc(Nc2ncnc3c2cnn3-c2ccccc2)c1,u,x,u,17µM*,x,u
Cc1nn(C)c(C(=O)NNC(=S)NCc2ccccc2)c1Cl,-1%,x,1%,2%,x,2%
COC(=O)c1ccc(COc2ccc(C=O)cc2OC)o1,8%,x,16%,u,-8%,0%
Cc1ccc2nc(NC(=O)c3ccc(Br)o3)sc2c1,u,x,1.1µM*,1.3µM*,x,1.4µM*
O=C(Nc1ccc(F)c(Cl)c1)C1CCCCC1,-1%,x,7%,-18%,x,1%
Nn1c(SCC(=O)NC(=O)Nc2ccc3c(c2)OCCO3)nnc1C1CC1,14%,u,u,19µM*,-3%,21%
c1ccc(C2CSc3ccccc3N2)cc1 (stereo not drawn),u,x,22%,21µM*,x,u
CN1CCN(C(=O)c2ccc(COc3ccc(C(C)(C)C)cc3)o2)CC1,6%,u,u,8.5µM*,0%,u
O=C(Cc1ccc(Cl)cc1)Nc1ccccc1C(=O)Nc1ccc(C(=O)O)cc1,11%,-6%,0%,-20%,2%,-6%
O=C(NC1=NCCS1)c1cc(Cl)ccc1Cl,-1%,x,3%,-8%,x,-5%
COCCNc1nc2ccccc2n1CC(=O)c1ccc(OC)c(OC)c1,-5%,x,-1%,-1%,x,0%
Cc1csc(NC(=O)COCC(=O)O)c1-c1nc2ccccc2s1,4%,x,-11%,-2%,x,-4%
CCOC(=O)Cn1c(=O)c(-c2cc(Br)ccc2N)nc2ccccc21,0%,x,1%,4%,x,-7%
c1cncc(-c2nnc3sc(-c4ccco4)nn23)c1,-3%,-19%,1%,2%,-1%,-6%
Cc1ccc(Sc2cc(C(=O)NCCCN(C)C)c3ccccc3n2)cc1,-4%,x,1%,1%,x,-3%
CCOC(=O)C1CCCN(C(=O)CNC(=O)c2nn(-c3ccc(OC)c(Cl)c3)c(=O)c3ccccc23)C1 (stereo not drawn),-12%,x,0%,6.7µM*,x,-1%
COc1ccc(-n2cc(CNCCc3cnc[nH]3)c(-c3cccc(F)c3)n2)cc1,2%,-84%,-21%,19µM*,0%,-5%
COc1ccc(CCn2nc(C)c([N+](=O)[O-])c2C)cc1,16µM*,x,3.2µM*,12µM*,x,3.2µM*
Cc1cc(C)c2c(CN3CCN(C)CC3)cc(=O)oc2c1,0%,u,-2%,-1%,0%,1%
SMILES,ELG1 genotoxic,SMN2 splice up,Rab9 promoter act,FLuc counter,Luc counter,NPC1 promoter act
Cc1nn2c(NCc3ccccn3)cc(C(C)C)nc2c1-c1ccccc1,-11%,x,-27%,-1%,x,-4%
CCc1ccc(NC(=O)c2onc(C)c2Cl)cc1,5.2µM*,14µM*,2µM*,3.4µM*,-2%,2.5µM*
CCOC(=O)C1=C(N)N(c2ccccc2Oc2ccccc2)C(=O)C1,2%,-7%,5%,0%,-1%,-2%
CC1CCN(c2nc3ccc(C(=O)NCc4ccccc4Cl)cc3s2)CC1,x,-10%,x,6.7µM*,x,x
Cc1cccc(OCc2nc3ccccc3n2C)c1,u,x,u,24µM*,x,u
C=C(C)Cn1c(SCC(=O)Nc2cccc(C)c2)nc2sc3c(c2c1=O)CCCC3,x,-19%,x,0%,x,x
COc1ccc2[nH]c3c(N4CCc5ccccc5C4)ncnc3c2c1,-10%,x,-15%,u,x,-18%
CC(=O)Nc1ccc(NC(=O)c2cc(-c3cc(C)c(C)cc3O)n[nH]2)cc1,-15%,x,23%,-13%,x,11%
NC(=O)c1cccc(-c2noc(-c3ccccc3F)n2)c1,u,x,0.79µM*,2.7µM*,x,0.89µM*
O=C(O)CC/C(=N\NC(=O)c1ccccc1)c1cccs1,10%,10%,-2%,u,-1%,-4%
C=CCSc1nnc(-c2cc3c(s2)-c2ccccc2CC3)o1,8%,u,u,12µM*,0%,0%
Cc1cc(NC(=O)c2nn(C)c(C)c2Br)no1,u,x,2.8µM*,u,x,u
CC(=O)c1ccc(OCc2cc(C(=O)N3CCN(c4ccccc4)CC3C)no2)cc1 (stereo not drawn),u,x,1.3µM*,8.5µM*,x,1.6µM*
CC1(C)CC(=O)/C(=N/Nc2ccc(Cl)cc2)CO1,u,x,1.8µM*,6.7µM*,x,1.8µM*
CC1=Nc2cc(C(=O)NCCc3ccccc3)ccc2Sc2c(C)ccc(C)c21,x,-34%,x,-3%,x,x
Cn1c(SCc2ccccc2Cl)nnc1-c1cnccn1,11µM*,u,u,u,-2%,u
COCCCN(C(=O)C1CCC1)c1c(N)n(Cc2ccccc2)c(=O)[nH]c1=O,1%,x,2%,-1%,x,-3%
COc1ccccc1-c1ccc(/C=N/O)o1,3%,x,-1%,u,x,-4%
Cc1noc(C)c1-c1cc(NCc2ccccc2)ncn1,x,29%,x,x,-2%,x
O=C(CNC(=O)c1ccc(-c2ccccc2)cc1)Nc1ccc(S(=O)(=O)Nc2ncccn2)cc1,-2%,x,13%,17µM*,x,-2%
COc1cccc(NC(=O)c2c(F)cccc2F)c1,10µM*,x,u,u,x,27%
CCCN(CCC)CCCNC(=O)c1cnn(-c2ccc(F)cc2)c1-n1cccc1,x,x,x,0%,x,x
O=C(NNc1nc2cc3c(cc2s1)OCO3)c1cccc(F)c1,-4%,18%,3%,17µM*,-4%,9%
O=C(CSc1nncs1)NC(=O)Nc1ccc2c(c1)OCCO2,u,x,3.5µM*,15µM*,x,u
O=C1N(Cc2cccnc2)C[C@@H]2C[C@@H](c3ccc4nonc4c3)N3CCC[C@@]123,-4%,x,-3%,-1%,0%,-2%
O=C(OCc1nc2ccccc2s1)c1cccc(N2C(=O)CCC2=O)c1,7%,-2%,23%,u,-3%,2%

# Screens from PubChem.
